Consider 14 molecules from PubChem BioAssay (NCI).

About 83,000 compounds went through this panel and 20% of them were active in at least one assay; those are over-represented in the sample as a whole.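 Values shown are percent growth following 48 h exposure of cells in 96-well plates to a single concentration of compound; below 10 was considered active.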 Unmarked numbers belong to inactive results. Activity calls are given as the source filed them.

Holding throughout (test): NCI-60 one-dose screen, 48 h (100 = growth as untreated, 0 = no growth, -100 = all killed)
What all share (details): 10 µM unless noted

Test [1] relates to NCI-H23 lung.
For test [2], the system named is NCI-H322M lung.
Test [3] relates to HOP-62 NSCLC.
Test [4] relates to NCI-H460 lung.
The subject of test [5] is HOP-92 NSCLC.
Test [6] has as its system NCI-H522 lung.
Test [7] concerns A549/ATCC NSCLC.
For test [8], the system named is 786-0 renal.
Test [9] concerns DU-145 prostate.
In test [10] the test system is COLO 205 colon.

For `CC(=O)c1ccc(NC(=O)Nc2ccc(S(=O)(=O)Nc3ccc(Cl)nn3)cc2)cc1`, the growth was 96.4% in test [1]; 95.8% in test [2]; 95.9% in test [3]; 109% in [4]; 106% in [5]; 96.9% in test [6]. The growth is 103% in test [7], 108% in test [8] and 110% in test [9].
`CN1C(=O)N(C)C2Nn3c(s/c(=C\c4ccc(Cl)cc4Cl)c3=O)=NC21` (stereo not drawn): the growth in test [1] is 61.8%; in [2], 78.7%; in [3], 73.2%; in [4], 30.8%; in test [5], 89.5%; in [6], 55.3%. The growth in [7] was 51.4%; in test [8], 68.5%; in test [10] it was 22%; in test [9], 30.3%.
For the molecule `O=C(Nc1ccc(Cl)cc1F)c1cc(I)ccc1O`, the growth in test [1] is 12.1%; in test [2] it was 17.8%; in [3], 21.9%; in [4], 15.7%; in [5], -24.6% (active); in test [6] it was -9.32% (active). The growth was 17.6% in test [7], 77.2% in [8], 106% in test [10] and 31.9% in [9].
Take `COc1ccc(CN2CCCC(C(=O)c3ccc(C(F)(F)F)cc3)C2)c(O)c1` (stereo not drawn): the growth was 37.3% in test [1]; 80.6% in test [2]; 37.5% in [3]; 7.11% (active) in test [4]; 36.5% in [5]; -36.6% (active) in test [6]. Besides, the results for the growth in [7], in test [8] and in test [9] were 32.3%, 41.5% and 50.6%, respectively.
With `Nc1nc2c(ncn2[C@@H]2O[C@H](CS)[C@@H](O)[C@H]2O)c(=O)[nH]1`, the growth in test [1] is 102%; in test [2], 93.3%; in test [3], 100%; in [4] it was 102%; in [5], 103%; in test [6], 97.4%. The growth in test [7] was 96.6%; in test [8], 106%; in [9], 105%.
With `COc1ccccc1N1C(=N)S/C(=C\c2ccc(OCc3ccccc3F)cc2)C1=O`, the growth in [1] was 79.8%; in test [2], 81.6%; in test [3], 98.8%; in [4], 77.4%; in test [5] it was 81.1%; in test [6], 65.7%. Besides, the growth in [7] is 80.3%; in test [8], 87.9%; in [9] it was 102%.
Consider `Cc1cc2c(c(C)c1Cl)C(=O)/C(=C/c1ccco1)O2`, for which the growth in [1] was 87.9%; in test [2], 99.2%; in [3] it was 96.7%; in test [4], 94.7%; in test [5], 129%; in test [6] it was 85.3%. Further, the results for the growth in [7], in test [8] and in [9] were 103%, 105% and 103%, respectively.
For the molecule `CCOC(=O)c1sc(-c2ccc(OS(=O)(=O)c3ccccc3[N+](=O)[O-])c(C=O)c2)nc1C`, the growth in [1] was 50.6%; in test [2] it was 58.4%; in test [3], 117%; in [4] it was 91.2%; in test [5], 65.6%; in test [6], 18.8%. Further, the growth is 82.3% in test [7], 80.3% in test [8] and 78.1% in [9].
As for `COc1cc(CNC(=O)Cc2ccccc2)ccc1OCc1cn(-c2ccc(F)cc2)nn1`, the growth in test [1] is 94.9%; in test [2] it was 103%; in test [3], 104%; in test [4], 101%; in test [5], 107%; in test [6], 90.1%. In addition, the figures for the growth in test [7], in [8] and in [9] were 97.5%, 104% and 108%, respectively.
Consider `OCCNc1nc(Nc2ccc(C3=NN(c4cc(Cl)cc(Cl)c4)C(c4ccc(C(F)(F)F)cc4)C3)cc2)nc(N2CCOCC2)n1` (stereo not drawn), for which the growth is 76% in test [1]; 80.3% in test [2]; 74.5% in test [3]; 46.4% in [4]; 98.6% in test [5]; 85.3% in [6]. The figures for the growth in test [7], in test [8] and in test [9] were 59.2%, 42.7% and 82.7%, respectively.
Regarding `COc1cc(/C=C2\CN(C)C/C(=C\c3cc(CN4CCCCC4)c(O)c(OC)c3)C2=O)cc(CN2CCCCC2)c1O`, the growth in [1] is 34.2%; in test [2] it was 43.1%; in test [3], 65%; in test [4], 0.801% (active); in [5], 51%; in test [6], 39.8%. Besides, the growth in [7] was 45.7%; in [8], 50.1%; in test [9], 1.15% (active).
On to `O=C(/C=C/c1ccc(Cl)cc1)c1ccc(Nc2nc(NCCO)nc(N3CCOCC3)n2)cc1`, for which the growth in test [1] is 94.8%; in test [2], 90.8%; in [3] it was 89.6%; in [4], 98.1%; in test [5], 98.6%; in test [6], 87.2%. Further, the growth in [7] was 68%; in test [8], 90.6%; in test [9], 92.9%.
With `O=c1c2cccc(F)c2sc2c(N3CCNCC3)nc3ccccc3c12`, the growth in test [1] is 51%; in test [2], 37.9%; in test [3] it was 37.2%; in test [4], -77.2% (active); in test [5], 35.3%; in [6], 48.6%. Also, the growth in [7] is 21.8%; in test [8], 37%; in [9], 22.3%.
`O=C(/C=C/c1ccc(F)cc1)c1ccc(Nc2nc(NCCO)nc(Nc3ccc(Cl)cc3)n2)cc1`: the growth in [1] was 89.1%; in test [2], 93.1%; in [3] it was 80.8%; in test [4], 61.6%; in test [5] it was 87.8%; in [6] it was 81.1%. Further, the figures for the growth in [7], in [8] and in [9] were 51.1%, 69.8% and 84.6%, respectively.
